Measurements: PubChem BioAssay AID1159580 (chemical genetic matrix, 2015)
Hit rate of the full screen: of about 5,500 compounds, about 2,000 (36%) were called active. Roughly 18% stayed inconclusive and do not appear here. No stated cut-off is given here; in the data, active means normalized growth mostly below about 0.91 (no sharp cut-off); inconclusive means no clear call, values can overlap the other calls; inactive means mostly above about 0.92. The list shows a part of the results.

Test: chemical genetic growth profiling, strain panel (AID 1159580);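 further: tested at 20 µM; growth read once vehicle control cultures reached saturation at 30 °C; 1 = growth at the plate median or of vehicle wells; lower values mean less growth of the strain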
Conditions: S. cerevisiae deletion strains, growth OD

Measured: normalized growth

CC12CCC3C(CCC4(O)CC(O)CCC34/C=N/NC(N)=O)C1(O)CCC2C1=CC(=O)OC1 (stereo not given)
inactive: locus YBR021W, strain FUR4, hits give low values 1.05 | locus YBR229C, strain ROT2, hits give low values 1.02 | locus YCL029C, strain bik1, hits give low values 0.999 | locus YDL035C, strain GPR1, hits give low values 1.05 | locus YDL074C, strain BRE1, hits give low values 1.05 | locus YDL101C, strain DUN1, hits give low values 1.01 | locus YDL185W, strain tfp1, hits give low values 0.998 | locus YDL192W, strain arf1, hits give low values 1.01 | locus YDR101C, strain arx1, hits give low values 1.01 | locus YDR162C, strain NBP2, hits give low values 1.02 | locus YDR318W, strain mcm21, hits give low values 0.985 | locus YDR388W, hits give low values 0.985 | locus YDR502C, strain sam2, hits give low values 0.974 | locus YER110C, hits give low values 0.963 | locus YER155C, strain BEM2, hits give low values 1 | locus YER167W, strain BCK2, hits give low values 1.02 | locus YGL078C, strain dbp3, hits give low values 0.983 | locus YGL086W, strain mad1, hits give low values 0.991 | locus YGL248W, strain PDE1, hits give low values 1 | locus YGR078C, strain PAC10, hits give low values 0.991 | locus YGR135W, strain pre9, hits give low values 0.957 | locus YGR252W, strain gcn5, hits give low values 0.98 | locus YHR030C, strain SLT2, hits give low values 1.01 | locus YHR079C, strain IRE1 (second series), hits give low values 0.988 | locus YHR094C, strain hxt1, hits give low values 0.979 | locus YHR129C, strain ARP1, hits give low values 1.01 | locus YHR200W, strain rpn10, hits give low values 0.994 | locus YIL066C, strain RNR3, hits give low values 1.04 | locus YIL073C, strain SPO22, hits give low values 1.01 | locus YIL125W, strain kgd1, hits give low values 0.992 | locus YIR030C, strain dcg1, hits give low values 0.994 | locus YJL095W, strain BCK1, hits give low values 1 | locus YJL134W, strain LCB3, hits give low values 1.01 | locus YJL168C, strain set2, hits give low values 0.991 | locus YJL187C, strain SWE1 (second series), hits give low values 0.999 | locus YKL009W, strain mrt4, hits give low values 1.03 | locus YKL068W, hits give low values 0.987 | locus YKL085W, strain MDH1 (second series), hits give low values 0.994 | locus YKL085W, strain MDH1, hits give low values 0.994 | locus YKR001C, strain vps1, hits give low values 0.996 | locus YLR039C, strain RIC1, hits give low values 1.06 | locus YLR058C, strain SHM2, hits give low values 1.02 | locus YLR102C, strain apc9, hits give low values 0.985 | locus YLR262C, strain YPT6, hits give low values 1.05 | locus YLR268W, strain sec22, hits give low values 1.02 | locus YLR371W, strain rom2, hits give low values 0.994 | locus YLR418C, strain cdc73, hits give low values 0.975 | locus YML016C, strain PPZ1, hits give low values 1.02 | locus YML032C, strain rad52, hits give low values 1 | locus YML124C, strain tub3, hits give low values 0.986 | locus YMR078C, strain ctf18, hits give low values 0.981 | locus YMR223W, strain ubp8, hits give low values 0.975 | locus YMR307W, strain GAS1, hits give low values 1.08 | locus YNL067W, strain RPL9B, hits give low values 0.986 | locus YNL153C, strain GIM3, hits give low values 0.991 | locus YNL233W, strain BNI4, hits give low values 0.987 | locus YNL250W, strain rad50, hits give low values 0.985 | locus YNL271C, strain bni1, hits give low values 0.994 | locus YNL298W, strain CLA4, hits give low values 0.983 | locus YNL307C, strain MCK1, hits give low values 0.986 | locus YNR052C, strain pop2, hits give low values 0.98 | locus YOL012C, strain htz1 1.29 | locus YOL147C, strain pex11, hits give low values 0.986 | locus YOR061W, strain CKA2, hits give low values 1.04 | locus YOR069W, strain VPS5, hits give low values 1 | locus YOR136W, strain idh2, hits give low values 0.98 | locus YOR144C, strain elg1, hits give low values 0.989 | locus YOR184W, strain ser1, hits give low values 1.03 | locus YOR316C, strain cot1, hits give low values 0.987 | locus YPL241C, strain CIN2, hits give low values 1.01 | locus YPR119W, strain clb2, hits give low values 0.983 | locus YPR141C, strain kar3, hits give low values 0.994 | locus YPR163C, strain tif3, hits give low values 0.989 | locus YPR167C, strain met16, hits give low values 0.978 | strain wtn01, hits give low values 1.01
